Rows were chosen to be rich in hits. Some 4.5% of all compounds tested hit in one or more screens of this group.
Mtb FBA inh = Mtb FBA enzyme inhibitors, primary screen, biochemical, fluorescence, strain H37Rv; inhibition, % at 1 µM; Fructose-bisphosphate aldolase (Mycobacterium tuberculosis (strain ATCC 25618 / H37Rv)), …; 360,000 tested, 2.3% active; AID 588726, 2011; purified M. tuberculosis FBA, fluorescence read-out; in the data active means inhibition above about 27%;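 further: 0% = vehicle and 100% = reference inhibitor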
Target sequence (P9WQA3 whole entry, looked up): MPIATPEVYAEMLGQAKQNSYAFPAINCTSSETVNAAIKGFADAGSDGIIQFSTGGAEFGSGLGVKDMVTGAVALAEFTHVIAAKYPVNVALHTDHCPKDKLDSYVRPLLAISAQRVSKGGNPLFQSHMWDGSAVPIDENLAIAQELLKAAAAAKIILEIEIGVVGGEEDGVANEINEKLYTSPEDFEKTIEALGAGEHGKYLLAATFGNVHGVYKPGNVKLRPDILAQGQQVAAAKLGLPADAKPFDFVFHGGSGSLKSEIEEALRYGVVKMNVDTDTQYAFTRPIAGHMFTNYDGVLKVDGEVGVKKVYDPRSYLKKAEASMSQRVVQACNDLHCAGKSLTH
PrPC TRFRET = inhibitors of human cell surface prion protein PrPC, primary screen, cell-based, TR-FRET; inhibition, % at 13.8 µM; AID 720596, 2013; 370,000 tested, 0.43% active; Major prion protein (Homo sapiens), P04156; TR-FRET read-out; in the data active means inhibition above about 24%; further: 0% = median of the test wells and 100% = reference compound wells
GDH-TPI inh = GDH-TPI coupling enzyme inhibitors, primary screen, artefact control for M. tuberculosis FBA inhibitor project, biochemical, absorbance, full deck; GDH-TPI coupled enzyme counterscreen, NADH absorbance; inhibition, % at 4.8 µM; 360,000 tested, 1.2% active; AID 588335, 2011; in the data active means inhibition above about 30%;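 further: 0% = DMSO wells and 100% = wells lacking the enzyme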
BJeLR lethal = MLPCN primary cell-based screen for lethality selective to Ras in HRASV12 cells; AID 1554, 2009; 300,000 tested, 0.17% active; inhibition, % (concentration not given with the values); BJeLR (HRASV12) viability, CellTiter-Glo ATP luminescence, 48 h; in the data active means inhibition above about 50%
PfHsp40 rescue = rescue of yeast from PfHsp40 toxicity, primary screen, S. cerevisiae, ATP luminescence. S. cerevisiae expressing PfHsp40, growth rescue. growth rescue, % at 12.5 µM. 340,000 tested, 0.68% active; in the data active means growth rescue above about 28%, passing the limit was not always enough;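 further: yeast W303a lacking pdr1 and pdr3 grown in galactose medium; growth measured after three days at 30 °C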
PrP 5UTR inh = inhibition of PrP 5' UTR reporter expression; 340,000 tested, 0.35% active; inhibition, % (no concentration beside the values); cell-based PrP 5' UTR mRNA reporter, plate reader; in the data active means inhibition above about 52%; further: 0 = median of the neutral control wells
Numbers without * were called inactive; . = not tested or not shown; + = active, no number; ! = not confirmed by another sample.

SMILES | Mtb FBA inh | PrPC TRFRET | GDH-TPI inh | BJeLR lethal | PfHsp40 rescue | PrP 5UTR inh
CNc1cncc(-c2ccc(F)c(F)c2)n1 | 168* | -1 | 23 | . | . | .
Cc1c2ccncc2c(C)c2c1[nH]c1ccccc12 | 12 | . | 3 | 19 | -1 | 3
CCc1cc2c(=O)c(-c3nc4ccccc4n3C)c(C)oc2c(CN2CCN(C)CC2)c1O | . | . | . | 1 | . | .
O=C1OCCN1C(=O)[C@H]1[C@H](c2ccc(Cl)cc2)C(c2cccc(Cl)c2)=NN1c1ccccc1 | 48* | . | 3 | 3 | -2 | -23
CC(C)(C)OC(=O)N(CCc1ccccc1)Cc1ccc(OCc2cccc(NC(=O)/C=C/c3ccccc3)c2)cc1 | 2 | 12 | 36* | . | -1 | -20
COc1ccc(C2CC(c3cccc(F)c3)=NN2c2ccc(S(N)(=O)=O)cc2)cc1 (centres undefined) | + | 7 | 24 | . | 0 | -7
COc1ccc(-n2nc(N)c(C(N)=O)n2)cc1 | + | -2 | 13 | 1 | -1 | -27
CCc1noc(C)c1C(=O)NCCN1C(=O)S/C(=C\c2ccc(OC)cc2)C1=O | -5 | -1 | 31* | -8 | 3 | -53
Cc1cc(=O)n2c3ccccc3n(CC(O)CN3CCCCC3)c2c1C#N (centres undefined) | 20 | -11 | 50* | -2 | 1 | -20
CC(=O)c1cccc(OCC(=O)N(Cc2ccco2)c2c(N)n(Cc3ccccc3)c(=O)[nH]c2=O)c1 | -2 | -5 | 6 | . | 0 | -20
CCOC(=O)Cc1csc(NC(=O)c2cnc3sc(C)cn3c2=O)n1 | -2 | 3 | 54* | -2 | -1 | -69
Oc1ccccc1N=Cc1ccc[nH]1 | -3 | -15 | 3 | -5 | 55* | -20
C#CCN(C)S(=O)(=O)c1ccc(N2CCCC2)cc1Br | . | 0 | . | . | . | .
O=C(c1cccs1)C1CCN(c2ncnc3sccc23)CC1 | . | 17 | . | . | . | .
O=C(/C=C/c1cccnc1)/C=C/c1cccnc1 | 0 | -1 | 33* | . | 0 | 19
Cc1cc(C)c2c(N)c(C(=O)c3cccc(Cl)c3)sc2n1 | 2 | -22 | 13 | 5 | 0 | 7
O=C(Nc1nc(-c2ccccn2)cs1)c1ccco1 | -3 | 19 | 1 | 8 | 43* | -7
COC(=O)c1cc2c(s1)=NC=NP=2(N1CCOCC1)N1CCOCC1 | 1 | -3 | 31*! | 8 | -2 | 36
CC(C)Cn1c(N)c(S(=O)(=O)c2cccs2)c2nc3ccccc3nc21 | 142* | 5 | 23 | 5 | -1 | -3
C/C(=N/NC(=O)c1ccc2c(c1)OCO2)c1ccc(NC(=O)C(F)(F)F)cc1 | 0 | 12 | 8 | 4 | -2 | -68
COC(=O)c1cc2c(=O)c3ccccc3oc2nc1C | 2 | -6 | -5 | -1 | 0 | -97
O=C(NC(=S)NNC(=O)[C@H]1C[C@@H]1c1ccccc1)c1cccc(F)c1 | 3 | 6 | -5 | 5 | 49* | 12
CCOC(=O)N1CCC(Nc2nc3ccccc3nc2NS(=O)(=O)c2ccc(Cl)cc2)CC1 | 5 | 1 | 42* | 3 | 1 | -41
N#C/C(=C\c1ccco1)C(=O)Nc1cccc2ncccc12 | 3 | -4 | 33* | 1 | 0 | -10
CCN(CC)S(=O)(=O)c1cc(C(=O)Nc2ccc(Cl)cn2)ccc1C | 2 | -14 | -5 | -1 | -1 | -61
SMILES | Mtb FBA inh | PrPC TRFRET | GDH-TPI inh | BJeLR lethal | PfHsp40 rescue | PrP 5UTR inh
O=C(N/N=C/c1ccc(Br)s1)c1c[nH]c2ccccc12 | 0 | 10 | 40* | -5 | 5 | -67
CCOc1ccc(-n2c(SC/C=C/c3ccccc3)nnc2-c2ccco2)cc1 | . | 7 | . | . | . | .
CCn1c2ccccc2c2cc(NC(=O)COC(=O)c3cc(F)cc(F)c3)ccc21 | . | 0 | . | . | . | .
CCOC(=O)C(=O)Cc1nc2ccccc2s1 | 12 | 5 | 3 | 1 | 1 | -18
Cc1ccc(Cl)cc1NC(=O)C1CC(=O)Nc2ncnn21 (centres undefined) | 7 | 6 | 2 | -4 | 0 | -16
OCCSc1nc(-c2ccccc2)nc2ccc(F)cc12 | 1 | 13 | 14 | -1 | 1 | -14
C[C@@]12C(=O)Nc3ccc(F)cc3C(=O)N1[C@H]1c3ccccc3OC[C@@H]1[C@@H]2c1ccccc1 | 1 | . | 4 | . | 138* | -1
COCc1cc(C)nc2sc(C(=O)OC)c(N)c12 | 1 | -16 | -8 | -20 | 0 | -11
CC1(C(=O)OCC(=O)NCCNC(=O)COC(=O)C2(C)CC2(Cl)Cl)CC1(Cl)Cl (centres undefined) | -1 | 2 | 0 | 5 | 0 | -14
N#Cc1nc(-c2cccc(Cl)c2)oc1N1CCC(C(N)=O)CC1 | + | -4 | 6 | 4 | -1 | -20
Cc1nnsc1C(=O)N/N=C/c1ccc2ccccc2c1O | -19 | -2 | 18 | 61* | 0 | 48
COc1ccc(CNC(=O)CCCCCNC(=O)N2CCn3c2nc2ccccc23)cc1 | -5 | -3 | -4 | 2 | 0 | -17
O=C(Nc1cccc(F)c1)/C(=C\c1ccco1)NC(=O)c1ccco1 | 0 | 2 | 39* | 4 | 0 | -11
N=c1c(C(=O)NCCN2CCOCC2)cc2c(=O)n3ccccc3nc2n1CCc1ccccc1 | 173* | -37 | 1 | 0 | 1 | -19
Cc1ccc(NC(=O)c2cccc(NC3=NC4CS(=O)(=O)CC4S3)c2)cc1 (centres undefined) | -2 | 2 | -13 | -1 | 0 | -25
COc1ccc(NC(=O)Cn2cc(C(=O)c3ccco3)c3ccccc32)cc1 | 1 | 7 | 31* | -3 | 0 | -7
CN(C)c1ccc(/C=N/NC(=O)c2ccco2)cc1 | -3 | 3 | 47* | 7 | 0 | -118
COc1ccc(-c2nc3cnccn3c2NCc2ccccc2)cc1SC1CCCCC1 | 20 | . | -8 | -6 | 6 | -18
CC(C)CC(=O)OC1C(N2CCOCC2)c2c(ccc(/C=C/C(=O)N3CCOCC3)c2O)OC1(C)C (centres undefined) | 6 | 3 | 31* | 2 | 2 | -26
Cc1sc(NC(=O)c2ccco2)c(C(=O)c2ccc(Cl)cc2)c1C | 1 | -3 | 5 | -15 | 0 | -56
CC(C)(C)n1nc(-c2ccc(Cl)cc2)c2c(N)ncnc21 | -4 | 0 | -3 | 3 | 311* | 26
Cc1csc(NC(=O)c2cc(C)oc2C)n1 | 0 | -4 | 0 | 3 | 2 | -63
